Laboratory results reported in PubChem BioAssay.
Several values for one entry are separate records, joined by “and”; a condition that tells them apart may be missing. Equal entries are not always repeated. A number with no mark means an inactive call.

What follows are compounds tested on XIP peptide (Xip251-270) binding (assay: XIP fragment 251-270 binding compounds – biochemical, small-molecule microarray, fluorescence 635/667 nm, 0.1 µg/mL protein, primary screen (AID 1182)). Settings: fluorescent protein binding, 635 nm; higher = more signal, called active from +8 up or from −8 down unless noted.
Compound COC(=O)NCC=Cc1nc(CCC=CC(=O)O[C@H]2CC3CC(=O)O[C@@H](C=CCC(C)C)C[C@@H]4CC[C@H](C)[C@@H](C[C@@H](OC)C[C@H](C2)O3)O4)co1 has a composite z-score of 0.0433.
For CN1CCC(c2ccc(CO)cc2)=CC1c1cccs1 (stereo not given), the composite z-score was 0.219.
CCOC(=O)[C@H]1CC=C2C(=O)Oc3ccccc3[C@@H]21 gave a composite z-score of 0.23.
CCCc1cc2c(n1Cc1ccc(C)cc1)C(C)C1CN(C(=O)c3ccccc3)C(C)(C(=O)OC)C21 (stereo not given) was tested, and the composite z-score was 0.707.
In the case of CN1CCc2nc(CO)c(CO)cc2C1, the composite z-score is reported as -0.102.
Work on CCc1cc2c(nc1CC)CCN(CCC(C)=NOC)C2 yielded a composite z-score of 0.341.
Compound C[C@@H]1OC=C2[C@@H](O)[C@H]3O[C@H]3C(=O)[C@]23[C@H]1[C@H]1C2=C([C@@H](O)[C@H]4O[C@H]4C2=O)[C@@H]3O[C@@H]1C has a composite z-score of -0.496.
In the case of COC(=O)[C@H]1[C@@H](O)[C@@]2(O)c3c(OC)cc(OC)cc3O[C@@]2(c2ccc(OC)cc2)[C@@H]1c1ccccc1, the composite z-score is reported as -0.119.
Compound CCOC(=O)[C@H]1CC=C2C(=O)Oc3ccc(Br)cc3[C@@H]21 has a composite z-score of 0.874.
For COC(=O)[C@H]1C(=O)c2ccccc2O[C@@](C(=O)OC)(c2ccccc2)[C@@H]1c1ccccc1, the composite z-score was 0.107.
OCc1ccc(C2=CC(c3cccs3)N(Cc3cccc(OC(F)(F)F)c3)CC2)cc1 (stereo not given) gave a composite z-score of 0.209.
CCCC=C(CCC)[C@@H](NP(=O)(c1ccccc1)c1ccccc1)c1ccccc1 showed a composite z-score of 0.147.
Compound C=C(CC1(C(C)NP(=O)(c2ccccc2)c2ccccc2)CC1)c1ccccc1 (stereo not given) has a composite z-score of -0.131.
In the case of CCCC[C@@H]1C[C@H]1[C@@H](NP(=O)(c1ccccc1)c1ccccc1)c1ccc(Cl)cc1, the composite z-score is reported as 0.156.
Compound c1ccc(-c2cc3c(nc2-c2ccccc2)CCNC3)cc1 has a composite z-score of 0.236.
COC(=O)[C@@]1(Cc2ccccc2)[C@H]2c3cc(C(=O)N(C)C)n(C)c3C[C@H]2CN1C(=O)c1ccccc1 showed a composite z-score of 0.0028.
Compound O=P(c1ccccc1)(c1ccccc1)N1CC2(CC2)CC(O)(c2ccccc2)C1 (stereo not given) has a composite z-score of 0.115.
Work on COC(=O)[C@@]1(Cc2ccccc2)[C@H]2c3cc(C(=O)N(C)C)[nH]c3C[C@H]2CN1C(=O)c1ccccc1 yielded a composite z-score of 0.665.
COC(=O)C1(C)C=C2C(=C(C)C(=O)C2C)CN1 (stereo not given) showed a composite z-score of -0.309.
Work on C[C@@H]1Cc2c(cnc3c2CN(C)CC3)CO1 yielded a composite z-score of -0.422.
In the case of COC(=O)[C@H]1[C@H](c2ccccc2)C(=O)[C@]2(O)c3ccccc3O[C@@]12c1ccccc1, the composite z-score is reported as -0.013.
In the case of CCCc1cc2c(n1CCO)C(C)C1CN(C(=O)c3ccccc3)C(C)(C(=O)OC)C21 (stereo not given), the composite z-score is reported as 0.26.
C[C@H]1O[C@H]2C3=C(C(=O)[C@@H]4O[C@@H]4[C@@H]3O)[C@@H]1[C@@H]1[C@@H](C)OC=C3[C@@H](O)[C@H]4O[C@H]4C(=O)[C@]312 showed a composite z-score of -0.7.
With CC1N(P(=O)(c2ccccc2)c2ccccc2)CC(O)(c2ccccc2)CC12CC2 (stereo not given) the composite z-score was 0.51 and -0.0366.
CCCc1cc2c(n1Cc1cccc(Cl)c1)C(C)C1CN(C(=O)c3ccccc3)C(C)(C(=O)OC)C21 (stereo not given) gave a composite z-score of 1.12.
